Screening results deposited in PubChem by Sanford-Burnham Center for Chemical Genomics.
TRAIL sens C8: caspase-8 TRAIL sensitization; inhibition (viability loss, TRAIL sensitization), % at 10 µM; AID 624354; NB7+C8 cells + TRAIL, ATPlite viability luminescence; 1% of 360,000 active;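 active means compounds causing at least 50% loss of cell viability in the single-dose screen, relative to plate controls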
SENP8 block-1: inhibitors of human SENP8 protease | Q96LD8 | purified SENP8, Z-RLRGG-aminoluciferin cleavage, luminescence | inhibition, % at 10 µM | 1.2% of 330,000 active | AID 2540; in the data active means inhibition above about 50%
Target sequence (Q96LD8 whole entry, looked up): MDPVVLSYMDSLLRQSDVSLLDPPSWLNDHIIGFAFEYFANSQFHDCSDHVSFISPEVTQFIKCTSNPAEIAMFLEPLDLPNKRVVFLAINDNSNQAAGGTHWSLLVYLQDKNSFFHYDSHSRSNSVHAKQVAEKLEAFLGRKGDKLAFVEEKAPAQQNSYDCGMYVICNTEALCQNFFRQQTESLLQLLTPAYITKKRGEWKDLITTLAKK
SENP6 inh: inhibitors of human SENP6 protease; Q9GZR1; Recombinant SENP6 catalytic domain, aminoluciferin luminescence; 1.8% of 330,000 active; inhibition, % at 10 µM; AID 2599;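 active means inhibition above about 50% at the single tested dose, limit read from the data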;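 further: plate controls were DMSO wells with enzyme for no effect and DMSO wells lacking enzyme for full effect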
SENP7 block: inhibitors of human SENP7 protease. Q9BQF6. 1.5% of 330,000 active. AID 434973. recombinant SENP7, Z-RLRGG-aminoluciferin luminescence, 40 min. inhibition, % at 5 µM;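 active means inhibition above about 50% at the single test dose, limit read from the data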;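 further: plate controls were DMSO with enzyme for no effect and no enzyme buffer wells for full effect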
SENP8 block-2: SENP8 (human) protease inhibition. 0.64% of 360,000 active. inhibition, % at 20 µM. Q96LD8. recombinant SENP8, Nedd8 substrate fluorescence; in the data active means inhibition mostly above about 40%, no sharp cut-off; inactive means mostly below about 27%
PPC-1+TRAIL kill: kills PPC-1 cancer cells in the presence of TRAIL; 0.41% of 220,000 active; PPC-1 cells + TRAIL, ATPLite viability luminescence; cell killing (% activity), % at 4 µM or 5 µM;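 active means cell killing above 50% in the first pass at 4 µM, then a duplicate retest at 5 µM averaging 50% or more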;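 further: plate controls were cells with TRAIL plus DMSO for no effect and medium-only wells lacking cells for full effect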
PPC1 cytotox: PPC-1 cell cytotoxicity. shares compounds with PPC-1+TRAIL kill. PPC-1 viability, ATPlite luminescence, overnight. cytotoxicity, % at 5 µM. 50% of 1,200 active;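 active means reconfirmed compounds whose average cytotoxicity reaches 50% or more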;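 further: 0% = DMSO-treated cells and 100% = wells holding medium but no cells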
SENP8 confirm: confirmation of human SENP8 protease inhibitors | shares compounds with SENP7 block | Recombinant SENP8, Z-RLRGG-aminoluciferin luminescence, 60 min | inhibition, % at 12.5 µM | 40% of 6,200 active;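 active means mean inhibition across replicates above about 50%, limit read from the data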
SENP6 confirm: confirmation of human SENP6 protease inhibitors. AID 488915. inhibition, % at 12.5 µM. recombinant SENP6, Z-RLRGG-aminoluciferin luminescence. shares compounds with SENP7 block. 58% of 6,200 active
SENP7 conf: confirmation of human SENP7 protease inhibitors | shares compounds with SENP7 block | recombinant SENP7, Z-RLRGG-aminoluciferin luminescence, 40 min | inhibition, % at 12.5 µM | 69% of 6,200 active | AID 488917
Casp3 SENP sel: selectivity test for SENP inhibitors: human caspase-3 inhibition; shares compounds with SENP7 block; purified caspase-3, Z-DEVD-aminoluciferin luminescence, 60 min; inhibition, % at 12.5 µM; 60% of 6,200 active;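 active means mean inhibition above about 50%, limit read from the data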;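 further: plate controls were enzyme with DMSO for no effect and wells without caspase-3 for full effect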
Target sequence (P42574 28-227 limits assumed): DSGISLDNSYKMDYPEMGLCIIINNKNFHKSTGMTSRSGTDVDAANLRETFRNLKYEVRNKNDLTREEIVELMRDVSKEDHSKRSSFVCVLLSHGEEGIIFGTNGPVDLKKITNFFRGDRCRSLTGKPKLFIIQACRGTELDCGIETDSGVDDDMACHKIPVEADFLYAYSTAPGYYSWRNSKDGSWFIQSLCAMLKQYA
Luc interf: luminescence interference (SENP counter-screen) | shares compounds with SENP7 block | Pre-incubated SENP8/Z-RLRGG-aminoluciferin, luciferase luminescence interference | inhibition, % at 12.5 µM | 39% of 6,200 active;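 active means mean inhibition above about 50% when retested at one dose, limit read from the data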;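 further: plate controls were DMSO wells with completed reaction for no effect and substrate without enzyme for full effect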
Numbers without * were called inactive; i = inactive; / = no result given. The list is not random: actives were taken first. Their share in the collection is about 3%.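 How the source made its calls, unless noted: active means mean inhibition above about 50% in the one-dose retest (limit read from the data); inactive means the rest.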

SMILES | TRAIL sens C8 | SENP8 block-1 | SENP6 inh | SENP7 block | SENP8 block-2 | PPC-1+TRAIL kill | PPC1 cytotox | SENP8 confirm | SENP6 confirm | SENP7 conf | Casp3 SENP sel | Luc interf
O=C(/C=C\Nc1ccc2c(c1)OCO2)c1ccccn1 | 87* | 96* | 97* | 100* | -299 | 92* | 92* | 81* | 97* | 99* | 92* | 26
Cc1cccc(C(=O)O/N=C2\CCSc3ccc(C)cc32)c1 | 1 | 0 | 13 | 1 | -37 | -12 | / | / | / | / | / | /
CN(CC(=O)Nc1ccccc1Br)C(=O)CCSc1ccc(F)cc1 | 1 | -14 | -5 | 12 | 12 | / | / | / | / | / | / | /
COc1ccc(-c2nc3ccccc3s2)cc1NC(C)=O | 30 | -5 | -29 | -8 | -445 | 49 | / | / | / | / | / | /
COc1ccccc1OCC(=O)Nc1cc(Cl)ccc1N1CCCCC1 | 1 | 4 | 2 | 4 | -14 | / | / | / | / | / | / | /
O=C(CCNc1ccc(F)cc1)c1ccco1 | 19 | 0 | -2 | 6 | 3 | 9 | 2 | / | / | / | / | /
Cc1ccc(NC(=O)N2CCc3ccccc32)cc1C | 66* | 82* | 90* | 92* | 6 | 55* | 59* | 91* | 91* | 99* | 88* | 81*
Cc1ccc(CSc2nc3ncccc3[nH]2)cc1 | 67* | 64* | 81* | 67* | 11 | 49 | 48 | 7 | 77* | 95* | 43 | 81*
COc1ccc(OCCOC(=O)c2ccc(F)c(S(=O)(=O)N3CCOCC3)c2)cc1 | -1 | 1 | -7 | 1 | 7 | / | / | / | / | / | / | /
Cc1ccc(-c2cnc3cc(C)nn3c2)cc1 | 68* | 47 | 58* | 75* | -5 | 56* | 56* | 51* | 61* | 83* | 72* | 25
CC(=O)Nc1c(O)[nH]c2ccccc12 | -46 | -4 | 10 | 3 | 19 | 0 | / | / | / | / | / | /
Cc1ccc(-c2nc3n(n2)Cc2ccccc2-3)cc1 | 86* | 96* | 97* | 99* | 14 | 75* | 74* | 80* | 91* | 103* | 98* | 68*
CN(C)c1ccc(-c2nc3ccccc3c(=O)[nH]2)cc1 | 93* | 88* | 98* | 95* | i | 88* | 88* | 41 | 95* | 100* | 89* | 5
C=CCNC(=O)c1ccc2c3n(nc2c1)-c1ccccc1CO3 | 86* | 77* | 80* | 75* | -184 | 84* | 84* | 76* | 75* | 94* | 90* | 82*
CCCCCn1c(N)c(C#N)c2nc3ccccc3nc21 | -19 | 2 | 10 | 3 | -287 | 1 | / | / | / | / | / | /
Oc1ccc(/C=C/c2ccc3ccccc3n2)cc1 | 72* | 98* | 101* | 102* | -395 | 56* | 56* | 100* | 100* | 103* | 99* | 98*
Cc1ccc(Cl)cc1NC1=C/C(=N\S(=O)(=O)c2cccs2)c2ccccc2C1=O | 92* | 78* | 75* | 76* | 85* | -7 | / | 82* | 96* | 77* | 85* | 0
Cc1cc(=O)n2nc(N3CCCC(C(=O)N4CCN(c5ccccc5)CC4)C3)sc2n1 (stereo unspecified) | 8 | -2 | -7 | 8 | 29 | 1 | 31 | / | / | / | / | /
CCOc1ccccc1N1CCN(C(=O)C2c3ccccc3Oc3ccccc32)CC1 | 14 | -5 | -19 | 3 | -5 | 3 | -7 | / | / | / | / | /
Cc1ccc(S(=O)(=O)NCC(=O)NC2CCCCCC2)cc1 | -32 | -2 | -5 | -11 | -2 | 8 | -3 | / | / | / | / | /
